In PubChem BioAssay (NCI) one finds growth data, which are given here for four compounds.

Each structure is given as a SMILES string. This is part of a sample that, as a whole, favours compounds with a hit. Of some 83,000 tested, about 20% had one in any assay.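 Step 1: grow cells in 96-well plates. Step 2: add test compound at a single concentration. Step 3: incubate 48 h. Step 4: record percent growth.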 Calls of active or inactive are those of the source. Rule for the calls: active = growth percent below 10; inactive = the rest.

For this experiment, the system named is MDA-MB-468 breast. In words: NCI-60 one-dose screen, 48 h (100 = growth as untreated, 0 = no growth, -100 = all killed). Conditions: 10 µM unless noted.
As to `COc1ccc(C2CC(c3ccc(OC)c(OC)c3)=NN2C(=O)c2cc(OC)c(OC)c(OC)c2)cc1` (centres undefined), the growth was -32.5% (active).

Take `O=C(O)CC(C(=O)O)/C(=C\c1ccccc1)c1ccccc1` (centres undefined): the growth was 88.1% (inactive).

For `O=c1c2cc(-c3ccc(F)cc3F)ccc2n(Nc2ccccc2)c(=O)n1-c1cccc(C(F)(F)F)c1`, the growth was -10.4% (active).

Regarding `Cc1nc2scc(-c3ccccc3)n2c(=O)c1CCO`, the growth was 101% (inactive).
